# Of roughly 8,800 targets only a part is listed; those with a hit were picked by preference. About 0.5% of all pairs of compound and target were hits. Values without a mark were called inactive.
# Assays:
# Assay in all cases: log2 fold change, soluble protein after heating vs DMSO (PISA); higher = thermal stabilisation; K562 lysate, 10 uM; active = over 0.2 and 3.5 SD of the protein, either way, in both replicates (recomputed)
# [1] = compound: C1=CC=C(C=C1)[C@H](COC2=CC3=C(C=C2)NC(=O)N3)NC(=O)C4=CC=CN(C4=O)CC5=CC(=C(C=C5)F)F
# In short: (§1)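 Following dounce homogenisation of K562 pellets in PBS pH 7.4 with 1 mM MgCl2, crude extract at 1 mg/mL protein was incubated for 30 min with 10 μM compound. Aliquots were then heated for 3 min over 48°C-58°C and pooled, NP-40 was added to 0.5% at 4°C, and soluble protein was recovered as the supernatant at 21,000xg for 90 min. Channel-sum-equalised TMTpro 16plex LC-MS/MS quantified this protein. Each value, from duplicates, is a log-two fold change in thermal stability relative to solvent controls.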
# [2] = compound: CC1=C(SC2=C1C(=N[C@H](C3=NN=C(N32)C)CC(=O)N)C4=CC=C(C=C4)Cl)C
# In short: as §1
# [3] = compound: Cc1sc2c(c1C)C(c1ccc(Cl)cc1)=N[C@@H](CC(=O)OC(C)(C)C)c1nnc(C)n1-2
# In short: as §1
# [4] = compound: c1ccc([C@@H]2C[C@H]2NC2CCNCC2)cc1
# In short: as §1
# [5] = compound: CC1=C2C(=CC=C1)N=C(N(C2=O)C3=CC=CC=C3C)CN4C=NC5=C(N=CN=C54)N
# In short: as §1
# Chain of UniProt Q8WXA3 (Q8WXA3 whole entry, looked up): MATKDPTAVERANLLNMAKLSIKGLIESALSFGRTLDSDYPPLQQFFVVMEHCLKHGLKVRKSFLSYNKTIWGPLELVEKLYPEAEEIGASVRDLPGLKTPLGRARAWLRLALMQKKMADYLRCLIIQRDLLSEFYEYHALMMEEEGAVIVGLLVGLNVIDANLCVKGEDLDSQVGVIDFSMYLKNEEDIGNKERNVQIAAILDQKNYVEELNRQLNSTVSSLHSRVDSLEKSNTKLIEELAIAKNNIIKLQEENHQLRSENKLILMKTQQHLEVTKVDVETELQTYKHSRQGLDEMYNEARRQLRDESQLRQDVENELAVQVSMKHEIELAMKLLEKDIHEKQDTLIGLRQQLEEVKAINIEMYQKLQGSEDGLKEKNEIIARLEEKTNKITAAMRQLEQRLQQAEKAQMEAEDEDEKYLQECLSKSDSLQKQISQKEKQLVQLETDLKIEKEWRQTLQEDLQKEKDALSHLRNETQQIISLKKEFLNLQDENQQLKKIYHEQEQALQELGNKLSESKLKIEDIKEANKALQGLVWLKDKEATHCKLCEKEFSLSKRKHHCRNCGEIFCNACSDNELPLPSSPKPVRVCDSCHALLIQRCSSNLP
# Chain of UniProt Q9BXT8 (Q9BXT8 whole entry, looked up): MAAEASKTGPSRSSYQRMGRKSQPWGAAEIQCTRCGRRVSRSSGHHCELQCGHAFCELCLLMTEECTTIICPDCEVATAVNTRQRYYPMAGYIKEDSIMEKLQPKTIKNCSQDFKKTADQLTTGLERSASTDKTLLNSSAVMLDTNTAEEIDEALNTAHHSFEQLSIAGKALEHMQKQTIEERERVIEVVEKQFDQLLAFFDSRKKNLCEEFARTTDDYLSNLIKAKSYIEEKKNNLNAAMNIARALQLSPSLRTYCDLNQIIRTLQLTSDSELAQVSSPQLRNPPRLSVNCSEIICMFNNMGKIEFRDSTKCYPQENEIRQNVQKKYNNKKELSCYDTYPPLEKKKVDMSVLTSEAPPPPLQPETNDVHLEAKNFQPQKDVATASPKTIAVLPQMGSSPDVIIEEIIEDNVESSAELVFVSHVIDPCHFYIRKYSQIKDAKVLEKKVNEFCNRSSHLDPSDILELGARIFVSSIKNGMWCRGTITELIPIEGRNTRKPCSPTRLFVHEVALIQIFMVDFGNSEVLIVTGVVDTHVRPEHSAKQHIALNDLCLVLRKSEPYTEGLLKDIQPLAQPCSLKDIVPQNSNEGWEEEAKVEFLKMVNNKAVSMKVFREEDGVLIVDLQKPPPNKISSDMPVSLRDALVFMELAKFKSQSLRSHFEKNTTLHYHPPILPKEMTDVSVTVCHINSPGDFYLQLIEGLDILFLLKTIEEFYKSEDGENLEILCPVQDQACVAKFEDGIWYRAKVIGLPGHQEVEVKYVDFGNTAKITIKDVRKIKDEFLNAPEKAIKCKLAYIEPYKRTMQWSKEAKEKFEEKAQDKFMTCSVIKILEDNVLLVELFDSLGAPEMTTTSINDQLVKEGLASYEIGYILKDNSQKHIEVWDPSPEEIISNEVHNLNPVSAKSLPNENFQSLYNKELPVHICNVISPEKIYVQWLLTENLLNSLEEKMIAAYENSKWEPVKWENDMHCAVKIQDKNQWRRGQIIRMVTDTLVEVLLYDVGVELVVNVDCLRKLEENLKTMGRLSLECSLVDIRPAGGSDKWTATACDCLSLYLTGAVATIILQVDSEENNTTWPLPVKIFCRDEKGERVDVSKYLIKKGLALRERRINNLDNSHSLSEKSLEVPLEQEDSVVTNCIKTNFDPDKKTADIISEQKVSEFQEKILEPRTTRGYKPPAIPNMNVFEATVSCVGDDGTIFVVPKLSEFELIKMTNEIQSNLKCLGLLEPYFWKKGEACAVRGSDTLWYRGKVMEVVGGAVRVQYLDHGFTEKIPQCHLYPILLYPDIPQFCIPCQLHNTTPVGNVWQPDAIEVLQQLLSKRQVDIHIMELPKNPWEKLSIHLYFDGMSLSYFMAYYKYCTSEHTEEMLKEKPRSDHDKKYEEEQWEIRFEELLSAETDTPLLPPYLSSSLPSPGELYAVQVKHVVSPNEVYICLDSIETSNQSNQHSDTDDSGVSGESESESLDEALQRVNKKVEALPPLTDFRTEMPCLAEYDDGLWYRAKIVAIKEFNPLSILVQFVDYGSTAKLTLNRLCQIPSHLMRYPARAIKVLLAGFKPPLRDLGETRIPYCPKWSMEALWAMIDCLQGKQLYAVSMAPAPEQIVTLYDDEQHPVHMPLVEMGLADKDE
# Chain of UniProt P51812 (P51812 whole entry, looked up): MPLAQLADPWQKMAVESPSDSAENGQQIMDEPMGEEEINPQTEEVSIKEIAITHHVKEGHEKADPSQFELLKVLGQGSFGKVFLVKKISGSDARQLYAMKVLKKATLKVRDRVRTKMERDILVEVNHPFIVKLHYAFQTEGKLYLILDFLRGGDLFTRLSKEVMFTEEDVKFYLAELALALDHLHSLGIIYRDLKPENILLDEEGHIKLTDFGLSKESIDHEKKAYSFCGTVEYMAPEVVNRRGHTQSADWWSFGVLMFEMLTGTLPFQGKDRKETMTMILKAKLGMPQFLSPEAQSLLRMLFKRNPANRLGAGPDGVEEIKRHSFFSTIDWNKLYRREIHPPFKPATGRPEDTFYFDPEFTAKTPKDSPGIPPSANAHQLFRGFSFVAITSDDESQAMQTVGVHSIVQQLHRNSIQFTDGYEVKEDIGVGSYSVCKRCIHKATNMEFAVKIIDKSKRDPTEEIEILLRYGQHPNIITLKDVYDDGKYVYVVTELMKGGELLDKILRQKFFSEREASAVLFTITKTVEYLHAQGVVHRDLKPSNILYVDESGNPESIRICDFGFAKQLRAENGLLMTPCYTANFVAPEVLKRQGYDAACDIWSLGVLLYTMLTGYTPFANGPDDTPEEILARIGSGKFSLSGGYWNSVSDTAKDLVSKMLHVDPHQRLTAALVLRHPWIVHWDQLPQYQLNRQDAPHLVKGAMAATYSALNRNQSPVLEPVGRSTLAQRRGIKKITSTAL
# Chain of UniProt Q99496 (Q99496 whole entry, looked up): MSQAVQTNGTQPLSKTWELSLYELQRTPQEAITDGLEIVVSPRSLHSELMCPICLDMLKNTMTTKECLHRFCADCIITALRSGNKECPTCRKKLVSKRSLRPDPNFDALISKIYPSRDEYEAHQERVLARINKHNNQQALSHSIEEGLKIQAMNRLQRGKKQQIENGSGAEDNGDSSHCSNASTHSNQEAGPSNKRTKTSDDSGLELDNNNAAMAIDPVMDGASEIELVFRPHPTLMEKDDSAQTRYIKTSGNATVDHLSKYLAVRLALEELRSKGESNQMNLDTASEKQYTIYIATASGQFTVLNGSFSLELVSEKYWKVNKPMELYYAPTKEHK
# Chain of UniProt Q6NUM9 (Q6NUM9 whole entry, looked up): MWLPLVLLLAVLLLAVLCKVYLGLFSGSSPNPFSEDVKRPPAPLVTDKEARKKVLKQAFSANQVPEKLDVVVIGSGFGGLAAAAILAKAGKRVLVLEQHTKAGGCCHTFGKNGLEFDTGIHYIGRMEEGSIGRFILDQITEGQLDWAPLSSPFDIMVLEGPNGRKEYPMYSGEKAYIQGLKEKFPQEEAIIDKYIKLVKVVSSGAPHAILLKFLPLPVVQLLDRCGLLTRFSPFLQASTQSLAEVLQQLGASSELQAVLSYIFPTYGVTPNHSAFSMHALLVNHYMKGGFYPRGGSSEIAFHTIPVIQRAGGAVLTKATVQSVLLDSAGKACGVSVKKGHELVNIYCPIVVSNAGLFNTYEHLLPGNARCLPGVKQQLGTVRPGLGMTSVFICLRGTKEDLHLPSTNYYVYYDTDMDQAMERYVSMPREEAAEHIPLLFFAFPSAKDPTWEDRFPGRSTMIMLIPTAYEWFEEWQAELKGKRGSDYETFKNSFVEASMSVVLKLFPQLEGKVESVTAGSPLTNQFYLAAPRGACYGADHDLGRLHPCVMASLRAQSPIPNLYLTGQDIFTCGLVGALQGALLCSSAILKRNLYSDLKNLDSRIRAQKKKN
# Chain of UniProt Q8TC12 (Q8TC12 whole entry, looked up): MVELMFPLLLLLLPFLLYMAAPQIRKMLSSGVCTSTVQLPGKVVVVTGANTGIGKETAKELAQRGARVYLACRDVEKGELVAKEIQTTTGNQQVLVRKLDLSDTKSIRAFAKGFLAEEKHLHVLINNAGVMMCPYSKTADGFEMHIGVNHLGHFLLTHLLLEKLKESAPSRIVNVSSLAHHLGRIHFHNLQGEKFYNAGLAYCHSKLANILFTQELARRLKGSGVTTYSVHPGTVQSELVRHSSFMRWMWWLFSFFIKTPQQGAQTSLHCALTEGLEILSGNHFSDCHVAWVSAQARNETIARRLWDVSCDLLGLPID
# Chain of UniProt Q8TEB9 (Q8TEB9 whole entry, looked up): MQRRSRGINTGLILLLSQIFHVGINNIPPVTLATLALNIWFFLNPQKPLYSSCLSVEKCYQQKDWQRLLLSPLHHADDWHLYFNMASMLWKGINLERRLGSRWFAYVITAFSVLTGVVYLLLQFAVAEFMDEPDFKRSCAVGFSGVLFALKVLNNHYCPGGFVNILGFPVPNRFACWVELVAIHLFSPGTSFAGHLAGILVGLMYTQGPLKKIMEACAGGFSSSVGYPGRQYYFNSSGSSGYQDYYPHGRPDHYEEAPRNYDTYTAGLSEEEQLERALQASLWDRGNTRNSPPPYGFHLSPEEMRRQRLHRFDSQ
# Chain of UniProt P38159 (P38159 whole entry, looked up): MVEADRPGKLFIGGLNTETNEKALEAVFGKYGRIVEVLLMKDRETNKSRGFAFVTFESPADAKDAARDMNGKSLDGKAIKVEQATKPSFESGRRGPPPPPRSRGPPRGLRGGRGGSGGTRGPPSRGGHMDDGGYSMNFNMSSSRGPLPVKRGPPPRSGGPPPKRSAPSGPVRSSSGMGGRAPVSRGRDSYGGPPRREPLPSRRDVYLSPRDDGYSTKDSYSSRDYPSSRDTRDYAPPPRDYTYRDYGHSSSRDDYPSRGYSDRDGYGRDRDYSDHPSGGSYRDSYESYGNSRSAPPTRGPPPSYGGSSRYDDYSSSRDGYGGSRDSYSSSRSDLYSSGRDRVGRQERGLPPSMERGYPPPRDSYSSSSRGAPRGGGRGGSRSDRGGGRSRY
Target,log2 fold change [1],log2 fold change [2],log2 fold change [3],log2 fold change [4],log2 fold change [5]
RALGAPB isoform 3 (UniProt Q86X10),0.107,0.05,0.189,0.153,
RDH11 (UniProt Q8TC12),,,0.069,-0.085,0.064
RUFY2 isoform 1 (UniProt Q8WXA3),-0.28,-0.106,,-0.111,-0.087
RAD54L (UniProt Q92698),-0.013,-0.031,-0.299,-1.06 (active),
RHBDD1 (UniProt Q8TEB9),-0.032,0.058,,0.039,-0.117
S100A6 (UniProt P06703),,,-0.1,0.104,-0.084
RPS6KA3 (UniProt P51812),-0.049,-0.031,0.009,-0.061,-0.008
RBMX (UniProt P38159),0.089,-0.01,-0.015,-0.072,-0.004
RNF2 (UniProt Q99496),,,-0.091,0.343,0.03
RETSAT (UniProt Q6NUM9),0.103,-0.037,-0.145,-0.015,0.148
RMI2 (UniProt Q96E14),,,0.079,,-0.18
RPS6KA5 (UniProt O75582),,,-0.024,-0.017,-0.084
RNF17 (UniProt Q9BXT8),-0.241,1 (active),0.129,0.451,
